High-throughput results deposited in PubChem by several laboratories.
Beta cell apopt = inhibitors of cytokine-induced beta cell apoptosis, primary screen, luminescence; protection from apoptosis, % (test concentration not listed); INS-1E cytokine-induced death, ATP luminescence, 48 h; percent of positive-control rescue, neutral wells zero; 300,000 tested, 0.8% active;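 active = Every replicate reaches about 75%, or at least half do and their mean reaches it too, limit read from the data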;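 also: higher means more ATP so stronger rescue from cytokine killing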
697 NFkB inh = inhibitors of PMA/ionomycin-induced NF-kB reporter, 697 cells, primary screen, B-cell NF-kB inhibitor project, cell-based, luminescence, uHTS; 697 B-cell NF-kB luciferase reporter, 16 h; inhibition, % at 4 µM; 330,000 tested, 0.33% active; AID 435022, 2010; in the data active = inhibition above about 35%
Gli-Sufu block = Gli-Sufu pathway antagonists, primary screen, luciferase luminescence, Sufu-KO-LIGHT cells, uHTS | inhibition, % at 5 µM | 340,000 tested, 0.74% active | Sufu-KO-LIGHT fibroblasts, Gli luciferase reporter luminescence | AID 588413, 2011;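 active = inhibition above about 55%, limit read from the data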
Jurkat NFkB inh = inhibitors of induced NF-kB luciferase reporter, primary screen, TCR NF-kB activation inhibitor project, cell-based, luminescence, uHTS. 330,000 tested, 0.53% active. inhibition, % at 4 µM. Jurkat, PMA/ionomycin-induced NF-kB luciferase reporter; in the data active = inhibition above about 50%
697 NFkB conf = PMA/ionomycin-induced NF-kB reporter inhibitors, 697 retest, confirmation, B-cell NF-kB inhibitor project, cell-based, luminescence, single concentration; shares compounds with 697 NFkB inh; 697 B-cell NF-kB luciferase, 16 h; inhibition, % at 4 µM; 2,000 tested, 35% active; in the data active = inhibition mostly above about 28%, no sharp cut-off; inactive = mostly below about 22%
Each line names hits and unclear results; the compound was inactive in the other large screens (follow-up assays come after a bar, where shown). Rows were chosen to be rich in hits. Some 1.8% of all compounds tested hit in one or more screens of this group.

CCCn1c(=N)c(C(=O)NC2CCCC2)cc2c(=O)n3cccc(C)c3nc21	none
Nc1nc(NC(=O)c2ccccc2)nn1-c1ccccc1	none
O=C(NCCCN1CCOCC1)c1cc(-c2ccc(Br)cc2)on1	697 NFkB inh 63 (no result: Gli-Sufu block) | 697 NFkB conf 38
CC(=O)c1cccc(NC(=O)c2ccoc2C)c1	none
Cc1nc2cc(-c3ccc(Cl)cc3)nn2c(C)c1CCC(=O)NCc1ccco1	697 NFkB inh 43 | 697 NFkB conf 31
COCCn1c(SC(C)C(=O)Nc2ncc(Cl)cc2Cl)nc2ccccc21 (stereo not drawn)	none | 697 NFkB conf inactive
COc1ccc(C2C3=C(CCCC3=O)Nc3nc(-c4cc(OC)c(OC)c(OC)c4)nn32)cc1OC (stereo not drawn)	697 NFkB inh 37.9 | 697 NFkB conf inactive
COCCCNC(=O)COc1ccc(-c2nccc(-c3ccccn3)n2)cc1	697 NFkB inh 53 | 697 NFkB conf 63
CCOC(=O)c1c(C)[nH]c(C(=O)OCC(O)=C(C#N)c2nc3ccccc3[nH]2)c1C	none (no result: Beta cell apopt, 697 NFkB inh, Jurkat NFkB inh)
O=C(N/N=C\c1ccc(F)cc1)c1ccc(Cn2cc(Br)c([N+](=O)[O-])n2)o1	697 NFkB inh 37 | 697 NFkB conf inactive
CCOC(=O)C(C)c1n[nH]c(=O)c2ccccc12 (stereo not drawn)	697 NFkB inh 38 | 697 NFkB conf inactive
CN(C)C(=O)CCc1ccc2c3c([nH]c2c1)[C@]1(C)[C@@H](C(=O)N2CCCCC2)C[C@H](CC(=O)NCc2ccco2)C(=O)N1CC3	none (no result: Beta cell apopt, Jurkat NFkB inh)
Cc1c(S(=O)(=O)NCCc2ccccc2)c(=O)n(C)c(=O)n1C	none
O=C(Nc1ccc2ccccc2n1)c1ccccc1Cl	none (no result: Beta cell apopt) | 697 NFkB conf inactive
Oc1ccc(Cl)cc1CNc1nccs1	none
Cc1noc(COc2ccccc2OCC(N)=O)c1Cl	697 NFkB inh 37.5 | 697 NFkB conf inactive
CCn1c(=O)cc(SCC(=O)N2CCN(c3ccccc3OC)CC2)c2ccccc21	697 NFkB inh 36.3 | 697 NFkB conf inactive
O=C1c2ccccc2C(=O)C1c1ccnc2ccccc12	none | 697 NFkB conf inactive
O=S(=O)(NC1CCN(Cc2ccccc2)CC1)c1ccc(Cl)cc1	none (no result: Beta cell apopt)
Cc1nn(-c2ccc(N3CCCCC3)nn2)c(C)c1CCC(=O)Nc1ccccc1F	697 NFkB inh 51.4 | 697 NFkB conf 47.8
Cc1cc(C(=O)COC(=O)c2cccn2C)c(C)n1Cc1ccco1	none | 697 NFkB conf inactive
CCOC(=O)c1cc(CC)sc1N1C(=O)CC(Sc2ncccc2C(=O)O)C1=O (stereo not drawn)	697 NFkB inh 46 | 697 NFkB conf inactive
COc1ccc(/C=C/c2c(-c3ccc(OC)cc3)oc3ccc(-c4ccc(OC)cc4)cc23)cc1	none
Cc1ccc(C)c(N2CN(Cc3cccnc3)CNC2=S)c1	none (no result: Beta cell apopt)
Oc1ccc(/C=N/Nc2ccnc3cc(Cl)ccc23)c(O)c1	none
CC(=O)Nc1cc(C(=O)N2CCCC2)ccc1Sc1ccc(C)cc1	697 NFkB inh 37.8 | 697 NFkB conf inactive
O=C(CCN1C(=O)c2ccccc2S1(=O)=O)Nc1ccc2c(c1)OCCO2	none
O=C(/C=C/Nc1ccc(Br)cc1F)c1ccco1	none | 697 NFkB conf inactive
CCOc1ccccc1C=NNC(=O)C(=O)NN=Cc1ccccc1OCC	none (no result: Beta cell apopt, 697 NFkB inh, Jurkat NFkB inh)
Cc1nc2ccccc2c(=O)n1/N=C/c1ccccc1	none
Cc1ccc(C)c(OCc2cc(C(=O)NC(C)c3cnn(C)c3)no2)c1 (stereo not drawn)	none
Cc1cccc(C)c1NC(=O)COC(=O)c1cc(-c2cccnc2)nc2ccccc12	none
O=S(=O)(c1ccccc1C(F)(F)F)N1CCN(c2ncnc3sccc23)CC1	none
COc1ccc([N+](=O)[O-])cc1NC(=O)c1ccccc1SC	none
CCOc1ccc(S(=O)(=O)NCCC(=O)N(C)CC(=O)Nc2ccc(OC)cc2)cc1	none
C=CCN1C(=O)C(Cc2ccccc2Cl)SC1=Nc1ccc(C(=O)O)cc1 (stereo not drawn)	none
COCCOC(=O)c1[nH]c2c(c1C)C(=O)CC(c1ccc(F)cc1)C2 (stereo not drawn)	none
COc1ccc(C(=O)Nc2ccc3ccccc3n2)c(OC)c1OC	none | 697 NFkB conf inactive
COc1cc(C)c(/C=C(\C#N)C(=O)Nc2ccc(C)cc2)cc1C(C)C	none
COc1ccccc1NC(=O)CSc1ccc2nnc(-c3cccnc3)n2n1	none
O=C(/C=C/Nc1ccccc1O)c1ccco1	none
CCC(=O)Nc1cccc(-c2nc3ccc(C)cc3o2)c1	none
CCCCSc1ncc(C(=O)OCC)c(N)n1	none
NC1=NC[C@@H](Cc2ccc(O)cc2)N1CCc1cccc(F)c1	none
CCN(CC(=O)NCc1cccs1)C(=O)/C=C/c1cccc(Br)c1	none
c1ccc(Nc2ncnc3sccc23)cc1	none
COc1ccccc1N1CC(C(=O)NCCC2=CCCCC2)CC1=O (stereo not drawn)	none
Cc1cc(NC(=O)COC(=O)C2CC(=O)N(c3ccccc3)C2)no1 (stereo not drawn)	none
CC(C)c1ccc(NC(=O)[C@H](Cc2c[nH]c3ccccc23)NC(=O)[C@@H]2Cc3ccccc3CN2)cc1	none | 697 NFkB conf inactive
O=C(OC1CCCCC1)c1ccc(NC(=O)C2CCCCC2)cc1	none
Cc1ccccc1Cn1cc(NC(=O)c2cc(-c3ccco3)on2)cn1	697 NFkB inh 37.7 | 697 NFkB conf inactive
Brc1ccc(-c2ncc(-c3ccccc3)cn2)cc1	none | 697 NFkB conf inactive
CC(C)(C)OC(=O)NCCCCCNC(=O)c1nc[nH]c1C(=O)NCc1ccc(CNC(=O)OC(C)(C)C)cc1	none
O=C(Nc1cccc(Br)c1)c1ccc2c(c1)SC1=NS(=O)(=O)CCN12	697 NFkB inh 46 | 697 NFkB conf 41
CC(=O)c1cccc(S(=O)(=O)Nc2cc(C(F)(F)F)ccc2N2CCOCC2)c1	697 NFkB inh 39 (no result: Beta cell apopt) | 697 NFkB conf 32
CCOC(=O)c1cc(NC(=O)c2ccoc2C)cc(C(=O)OCC)c1	697 NFkB inh 37 | 697 NFkB conf inactive
CCOc1ccccc1NC(=O)c1nc(S(=O)(=O)Cc2ccccc2)ncc1Cl	none (no result: Beta cell apopt)
COc1ccc(NC(=O)C2CCCN2C(=O)NCc2ccccc2)c(OC)c1 (stereo not drawn)	none
Fc1cccc(C2NN=C(c3ccccc3)S2)c1 (stereo not drawn)	none | 697 NFkB conf inactive
COc1ccc(S(=O)CC(=O)Nc2ccccc2Cl)cc1 (stereo not drawn)	none
Cc1nc2ccccc2n1CC(=O)OCC(=O)NC1CC1	none (no result: Beta cell apopt)
N#Cc1cc2cc3c(cc2nc1N1CCOCC1)OCO3	none
Cc1ccc(NC(=O)C2(c3ccccc3)CCOCC2)c([N+](=O)[O-])c1	none (no result: Beta cell apopt)
COc1ccccc1CN1CCCCCC1	none
CC(NCc1cccn1C)c1ccccc1 (stereo not drawn)	none
O=C1C(c2ccnc3ccccc23)=C(O)c2ccccc21	none | 697 NFkB conf inactive
Cc1cccn2c(=O)c(C(=O)NC3CC(C)CC(C)(C)C3)c(O)nc12 (stereo not drawn)	none
COc1cnc(-c2cccc(C(F)(F)F)c2)[nH]c1=O	none (no result: Beta cell apopt)
